What all share (experiment): NCI-60 one-dose screen, 48 h (100 = growth as untreated, 0 = no growth, -100 = all killed)
One assay relates to SN12C renal. The conditions noted are these: 10 µM unless noted.
For a further assay, the system named is UO-31 renal. The conditions noted are these: 10 µM unless noted.
A further assay relates to TK-10 renal. The conditions noted are these: 10 µM unless noted.
The subject of a further assay is ACHN renal. The conditions noted are these: 10 µM unless noted.
For another assay, the system named is CAKI-1 renal. The following applies: 10 µM unless noted.
The next assay relates to A498 renal. The conditions noted are these: 10 µM.
A further assay relates to HL-60(TB) leukemia. The conditions noted are these: 10 µM unless noted.
For another assay, the system named is CCRF-CEM leukemia. The conditions noted are these: 10 µM unless noted.
For the next assay, the system named is MOLT-4 leukemia. The following applies: 10 µM unless noted.
A further assay deals with SR leukemia. The conditions noted are these: 10 µM unless noted.
Another assay concerns RPMI-8226 leukemia. The following applies: 10 µM unless noted.
In a further assay the test system is OVCAR-8 ovarian. The conditions noted are these: 10 µM unless noted.
The test system of another assay is OVCAR-5 ovarian. The following applies: 10 µM unless noted.
In a further assay the test system is OVCAR-4 ovarian. The following applies: 10 µM unless noted.
The test system of a further assay is SK-OV-3 ovarian. The following applies: 10 µM unless noted.
For the next assay, the system named is OVCAR-3 ovarian. The following applies: 10 µM unless noted.
Another assay relates to HS 578T breast. The following applies: 10 µM unless noted.
A further assay has as its system IGROV1 ovarian. The conditions noted are these: 10 µM unless noted.
In the next assay the test system is EKVX NSCLC. The conditions noted are these: 10 µM unless noted.

Compounds without any hit were thinned out: in the full panel of roughly 83,000, 20% have a hit.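 Growth was measured after 48 h exposure to one concentration of compound in 96-well plates. Values under 10 count as active.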 A number with no mark means an inactive call. Active and inactive are the calls of the source.

Turning to `Fc1ccc(C2=CCNCC2)cc1`, the growth in the assay on SN12C renal is 73%; in the assay with UO-31 renal, 84.7%; in the assay on TK-10 renal, 86.5%; in the assay with ACHN renal, 108%; with CAKI-1 renal, 79.5%; with A498 renal, 87.8%. The growth was 109% in the assay on HL-60(TB) leukemia; 118% in the assay on CCRF-CEM leukemia; 106% in the assay on MOLT-4 leukemia; 114% in the assay with SR leukemia; 122% in the assay on RPMI-8226 leukemia; 100% in the assay on OVCAR-8 ovarian. Besides, the growth in the assay with OVCAR-5 ovarian was 82.3%; with OVCAR-4 ovarian, 111%; in the assay on SK-OV-3 ovarian, 104%; with OVCAR-3 ovarian, 102%; with HS 578T breast, 114%.
Regarding `CC(C)(C)N1CC1C#N` (stereo not given), the growth in the assay on SN12C renal was 103%; in the assay on UO-31 renal, 92.1%; with TK-10 renal, 98%; in the assay with ACHN renal it was 101%; with CAKI-1 renal it was 92.6%; with A498 renal it was 105%. The growth is 98.3% in the assay on HL-60(TB) leukemia; 101% in the assay on CCRF-CEM leukemia; 98.4% in the assay with MOLT-4 leukemia; 97.6% in the assay on SR leukemia; 99.2% in the assay with RPMI-8226 leukemia; 103% in the assay with OVCAR-8 ovarian. For the same molecule, the growth is 99.5% in the assay with OVCAR-5 ovarian; 119% with OVCAR-4 ovarian; 101% in the assay on SK-OV-3 ovarian; 103% in the assay on IGROV1 ovarian; 101% with OVCAR-3 ovarian; 104% in the assay on HS 578T breast.
For the molecule `CO[C@H](C(=O)O)[C@@H]1Cc2cc3cc(OC4CC(OC5CC(O)C(O)C(C)O5)C(O)C(C)O4)c(C)c(O)c3c(O)c2C(=O)[C@H]1OC1CC(OC2CC(OC3CC(C)(O)C(O)C(C)O3)C(O)C(C)O2)C(O)C(C)O1` (stereo not given in full), the growth in the assay with EKVX NSCLC was 31.3%; in the assay on SN12C renal, 15.3%; in the assay on UO-31 renal it was 8.85% (active); with TK-10 renal, 24.2%; with ACHN renal it was 2.89% (active); in the assay on CAKI-1 renal it was 25.7%. Moreover, the growth was 41.3% with HL-60(TB) leukemia; 23.8% in the assay with CCRF-CEM leukemia; 1.78% (active) in the assay with MOLT-4 leukemia; 10.4% in the assay with SR leukemia; 6.67% (active) in the assay with RPMI-8226 leukemia; 13.5% in the assay on OVCAR-8 ovarian. The growth in the assay on OVCAR-5 ovarian was 17.6%; in the assay on OVCAR-4 ovarian, 19.7%; in the assay on SK-OV-3 ovarian, 23.7%; with IGROV1 ovarian, 35.4%; with OVCAR-3 ovarian it was 10%; in the assay with HS 578T breast, -1.09% (active).
As for `CC(C)[C@]12O[C@H]1[C@@H]1O[C@]13[C@]1(O[C@H]1C[C@H]1c4c(C(=O)c5ccccc5)oc(OC(=O)c5ccccc5)c4CC[C@@]13C)[C@@H]2O`, the growth is -17.2% (active) with EKVX NSCLC; 23.7% in the assay with SN12C renal; 7.34% (active) with UO-31 renal; 44% with TK-10 renal; 10.6% in the assay on ACHN renal; -49.4% (active) in the assay on A498 renal. In addition, the growth with HL-60(TB) leukemia is -46% (active); in the assay on CCRF-CEM leukemia, -32.5% (active); with OVCAR-8 ovarian, 6.13% (active); with OVCAR-5 ovarian it was 15.2%; in the assay with OVCAR-4 ovarian, 21.3%; in the assay with SK-OV-3 ovarian it was 27.3%. Besides, the growth in the assay on IGROV1 ovarian is -33% (active); in the assay on OVCAR-3 ovarian it was -57.5% (active); in the assay with HS 578T breast, -30.6% (active).
For `CCCOC(=O)N[C@H]1CCc2c(Br)c(OC)c(OC)c(OC)c2-c2ccc(SC)c(=O)cc21`, the growth was 14.1% in the assay with SN12C renal; 43% in the assay on TK-10 renal; 27.6% in the assay with ACHN renal; 11.2% in the assay with CAKI-1 renal; -25.7% (active) with HL-60(TB) leukemia; 5.05% (active) with CCRF-CEM leukemia. Also, the growth was 10.7% in the assay on MOLT-4 leukemia; 3.3% (active) with SR leukemia; -9.16% (active) in the assay with RPMI-8226 leukemia; 13.4% in the assay with OVCAR-8 ovarian; 36.7% in the assay with OVCAR-5 ovarian; 32.6% with OVCAR-4 ovarian. The growth with SK-OV-3 ovarian was 40.8%; with IGROV1 ovarian, 10.9%; in the assay on OVCAR-3 ovarian, -16.8% (active).
Consider `CC(=O)C(c1c(O)c2ccccc2oc1=O)c1cc(=O)oc2c1ccc1ccccc12` (stereo not given), for which the growth in the assay on EKVX NSCLC was 92.1%; in the assay on SN12C renal, 87.1%; with UO-31 renal it was 80.3%; in the assay with TK-10 renal, 116%; with ACHN renal, 101%; in the assay with A498 renal, 79.8%. For the same molecule, the growth in the assay on HL-60(TB) leukemia is 96.9%; in the assay on CCRF-CEM leukemia, 94.5%; with MOLT-4 leukemia, 90.2%; in the assay with SR leukemia, 92.5%; in the assay with OVCAR-8 ovarian it was 99.4%; in the assay on OVCAR-5 ovarian, 99.4%. Besides, the growth is 101% with OVCAR-4 ovarian; 94.6% with SK-OV-3 ovarian; 106% in the assay with IGROV1 ovarian; 110% in the assay on OVCAR-3 ovarian; 91.5% with HS 578T breast.
Consider `O=[N+]([O-])/C=C\c1ccc(Cl)c(Cl)c1`, for which the growth is 91.8% in the assay with EKVX NSCLC; 77.5% in the assay with SN12C renal; 35.4% with UO-31 renal; 82.7% in the assay with TK-10 renal; 78.4% in the assay on ACHN renal; 84.7% in the assay on CAKI-1 renal. Moreover, the growth in the assay with HL-60(TB) leukemia was 34.6%; in the assay on CCRF-CEM leukemia, 33.6%; in the assay on MOLT-4 leukemia it was 37.1%; with SR leukemia, 7.87% (active); with RPMI-8226 leukemia, -2.51% (active); in the assay on OVCAR-8 ovarian, 66.1%. The growth in the assay with OVCAR-5 ovarian is 106%; in the assay on OVCAR-4 ovarian it was 84.4%; with SK-OV-3 ovarian, 96.4%; in the assay on IGROV1 ovarian, 92.7%; in the assay on OVCAR-3 ovarian, 44.6%; in the assay with HS 578T breast, 17%.
Regarding `ClCCN(CCCl)c1ccc(/C=N/Nc2ncnc3nc[nH]c23)cc1`, the growth with EKVX NSCLC was 85.1%; with SN12C renal it was 67.2%; with TK-10 renal, 113%; in the assay with ACHN renal, 74.8%; in the assay on CAKI-1 renal, 64%; with HL-60(TB) leukemia it was 92%. The growth was 42.4% in the assay on CCRF-CEM leukemia; 26.3% in the assay with MOLT-4 leukemia; 6.32% (active) in the assay with SR leukemia; 91.9% with RPMI-8226 leukemia; 80% with OVCAR-8 ovarian; 124% in the assay with OVCAR-5 ovarian. In addition, the growth in the assay with OVCAR-4 ovarian is 80.3%; in the assay with SK-OV-3 ovarian, 82.6%; in the assay on OVCAR-3 ovarian, 98.5%.
On to `Cn1cc(-c2csc(-c3cn(CCN4CCOCC4)c4ccccc34)n2)c2cccnc21`, for which the growth is 55.1% in the assay with EKVX NSCLC; 77.4% with SN12C renal; 34.9% in the assay on UO-31 renal; 87.9% in the assay with TK-10 renal; 63% in the assay on ACHN renal; 85.1% with A498 renal. In addition, the growth in the assay on HL-60(TB) leukemia is 36.1%; in the assay on CCRF-CEM leukemia, 36.9%; in the assay with MOLT-4 leukemia it was 29.9%; with SR leukemia, 63.6%; in the assay with RPMI-8226 leukemia it was 29.6%; in the assay with OVCAR-8 ovarian, 29.5%. Besides, the growth is 95.6% with OVCAR-5 ovarian; 64.2% with OVCAR-4 ovarian; 105% with SK-OV-3 ovarian; 70% in the assay with OVCAR-3 ovarian; 78% in the assay on HS 578T breast.

These data come from PubChem BioAssay (NCI).
